{
  "source": "PubChem BioAssay AID602292",
  "about": "(National Center for Advancing Translational Sciences (NCATS), 2012)",
  "note": "Screen size: about 1,300 compounds; about 380 (29%) were called active. Another 37% or so got no clear call; they are omitted. Calls follow the shape of the dose curve; as a rule, active = well fitted inhibition curve with a large enough effect; inconclusive = small, poorly fitted or top-dose-only effect; inactive = flat fitted curve, though single readings scatter. The list shows a part of the results. % is scaled to controls: 0 for no effect and ±100 for the full control effect; potency is read from the fitted curve at half-maximal effect.",
  "data": [
    {"target": "Thyrotropin receptor (Homo sapiens) (UniProt P16473)", "sequence (P16473 whole entry, looked up)": "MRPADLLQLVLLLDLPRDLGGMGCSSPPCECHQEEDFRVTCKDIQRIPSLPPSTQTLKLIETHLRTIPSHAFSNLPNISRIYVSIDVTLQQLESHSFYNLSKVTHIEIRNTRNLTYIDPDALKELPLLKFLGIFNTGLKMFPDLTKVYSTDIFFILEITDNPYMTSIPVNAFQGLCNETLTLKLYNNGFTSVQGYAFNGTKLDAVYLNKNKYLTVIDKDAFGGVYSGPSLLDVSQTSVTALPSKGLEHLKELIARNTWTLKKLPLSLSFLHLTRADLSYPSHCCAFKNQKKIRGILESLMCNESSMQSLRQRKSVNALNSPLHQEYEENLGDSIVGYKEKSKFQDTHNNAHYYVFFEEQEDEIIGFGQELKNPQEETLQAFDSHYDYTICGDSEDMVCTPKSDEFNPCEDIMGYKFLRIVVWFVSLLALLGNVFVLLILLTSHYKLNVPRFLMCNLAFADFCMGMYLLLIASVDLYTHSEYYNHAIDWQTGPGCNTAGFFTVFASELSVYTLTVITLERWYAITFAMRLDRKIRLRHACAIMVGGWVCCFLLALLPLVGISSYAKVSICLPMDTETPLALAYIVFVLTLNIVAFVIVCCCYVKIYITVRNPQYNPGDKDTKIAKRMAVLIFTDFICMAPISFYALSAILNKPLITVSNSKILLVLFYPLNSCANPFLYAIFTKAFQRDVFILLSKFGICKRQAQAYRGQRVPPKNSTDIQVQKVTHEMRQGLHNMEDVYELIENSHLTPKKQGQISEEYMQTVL", "test": "qHTS for antagonists of the Thyroid Stimulation Hormone Receptor: Hit Validation in Primary Screen; also: nearly all actives have a fitted effect of over 80% in size;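 as to activity change, negative = inhibition: cAMP by competitive HTRF where cellular cAMP lowers the 665 nm FRET signal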", "settings": "TSHR-expressing cells, cAMP antagonist mode; series mostly up to 58 µM; activity change, negative = inhibition: at the top concentration", "how_it_was_run": "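TSHR-expressing cells were pretreated with compound, then stimulated with TSH at EC80 (4nM final) for 2 hours at 37 deg C. Cellular cAMP measured by competitive HTRF (anti-cAMP cryptate, cAMP-d2) after 30 min at room temperature.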", "values": [
      {"smiles": "O=C(c1ccc(Cl)c(S(=O)(=O)N2CCCCC2)c1)N1CCCC1", "activity change, negative = inhibition": "-7.26% (inactive)"},
      {"smiles": "CNc1c(NC(=O)c2ccc3c(c2)OCO3)c(=O)oc2ccccc12", "activity change, negative = inhibition": "-2.71% (inactive)"},
      {"smiles": "COc1ccc(-n2c(SCC(=O)Nc3cc(C)on3)nc3c(c2=O)SCC3)cc1OC", "activity change, negative = inhibition": "-4.24% (inactive)"},
      {"smiles": "COC(=O)c1ccc(NC(=O)c2ccccc2)o1", "activity change, negative = inhibition": "-9.82% (inactive)"},
      {"smiles": "CCCCOCCCNc1ncnc2c1[nH]c1ccccc12", "Potency": "30.1 µM (active)"},
      {"smiles": "COc1cc(NC(=O)Cn2nc(C(F)(F)F)c(Br)c2C)cc([N+](=O)[O-])c1", "Potency": "26.9 µM (active)"},
      {"smiles": "CCOP(=O)(Cc1ccc(C(C)(C)CC(C)=O)o1)OCC", "activity change, negative = inhibition": "2.1% (inactive)"},
      {"smiles": "COc1ccc(/C=N/NC(=O)c2ccoc2C)cc1COc1c(C)cccc1C", "Potency": "12 µM (active)"},
      {"smiles": "CCN(c1cccc(C)c1)S(=O)(=O)c1cn(CC(=O)OC)c2ccc([N+](=O)[O-])cc12", "activity change, negative = inhibition": "-6.34% (inactive)"},
      {"smiles": "O=c1[nH]cccc1-c1nc2ccccc2n1Cc1ccc(F)cc1", "activity change, negative = inhibition": "-9.22% (inactive)"},
      {"smiles": "O=C(c1cccc(Cl)c1)N1CCN(Cc2ccc3c(c2)OCO3)CC1", "activity change, negative = inhibition": "-6.83% (inactive)"},
      {"smiles": "Cc1nnc(Sc2cc(NCCCO)c([N+](=O)[O-])c3nonc23)s1", "Potency": "33.8 µM (active)"},
      {"smiles": "CN1C(=O)/C(=C/c2ccc(OCc3ccccc3F)cc2)NC1=S", "activity change, negative = inhibition": "-0.922% (inactive)"},
      {"smiles": "CCCc1ccc(-c2c(C)sc(NC(=O)c3ccnn3C)c2C#N)cc1", "Potency": "23.9 µM (active)"},
      {"smiles": "COC(CNC(=O)c1ccc(Cn2c(=S)[nH]c3cc4c(cc3c2=O)OCO4)cc1)OC", "activity change, negative = inhibition": "-5.19% (inactive)"},
      {"smiles": "Nc1ccn(Cc2ccccc2F)n1", "activity change, negative = inhibition": "-2.59% (inactive)"},
      {"smiles": "CCC1Sc2ccc(S(=O)(=O)CCC(=O)Nc3ccccc3Cl)cc2NC1=O", "note": "(stereo not given)", "activity change, negative = inhibition": "-11.6% (inactive)"},
      {"smiles": "COC(=O)c1sc(-c2ccc(C(C)(C)C)cc2)cc1NC(=O)/C=C/C(=O)O", "Potency": "26.9 µM (active)"},
      {"smiles": "O=c1[nH]c(=S)[nH]c2c1CN(Cc1ccc(F)cc1)CC2", "activity change, negative = inhibition": "-8.38% (inactive)"},
      {"smiles": "COc1ccc(CCNc2ncnc3c2[nH]c2cc(OC)c(OC)cc23)cc1OC", "activity change, negative = inhibition": "-12.4% (inactive)"},
      {"smiles": "COc1cccc(O)c1CN1CCC(C(=O)Nc2ccc(Oc3cccnc3)cc2)CC1", "activity change, negative = inhibition": "-8.53% (inactive)"},
      {"smiles": "Cn1c2c(c(=O)n(C)c1=O)C(C(F)(F)F)(C(F)(F)F)N=C(c1ccc(Cl)cc1)N2", "Potency": "19 µM (active)"},
      {"smiles": "CC(C)(C)OC(=O)NCCCCCc1cn([C@@H](CO)C(=O)NCCCCCCCCCCC(=O)N2CCN(C(=O)OC(C)(C)C)CC2)nn1", "Potency": "16.9 µM (active)"},
      {"smiles": "COc1ccc(C(NC(=O)c2c(F)c(F)c(F)c(F)c2F)c2ccccc2)cc1", "note": "(stereo not given)", "Potency": "26.9 µM (active)"},
      {"smiles": "O=C(Nc1ccc2oc(-c3ccccc3F)nc2c1)c1ccc2c(c1)OCCO2", "Potency": "30.1 µM (active)"}
    ]}
  ]
}
